The entries come from a sample that favours hits as a whole.
Methyltransferases – Primary Screen for Target Class Profiling of Small Molecule Inhibitors of Methyltransferases | purified enzyme, MTase-Glo SAH luminescence; hits give low values | calls only at 40 µM | hit rate 3.9% among 25,000 | AID 1745853, 2022; call rule not given here
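Each enzyme was reacted with SAM and its substrate, with compounds tested once at 40 uM; SAH formed was read by MTase-Glo luminescence.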
Large screens that a line does not name were inactive; ! = not confirmed by another sample.

CCC(C)NC(=O)c1ccc2c(=O)n(C)c3nn(Cc4ccccc4F)c(=O)n3c2c1 (configuration not stated)	none
CCOC(=O)c1cc2n(n1)CC(C)(C(=O)NCc1ccc(C)cc1)N(c1ccc(CC)cc1)C2=O (configuration not stated)	none
COc1ccc(Cn2c(=O)c3ccccc3n3c(-c4ccc(OC)cc4O)nnc23)cc1	none
Cc1ccc(NC(=O)Cn2c(=O)oc3cc(S(=O)(=O)N4CCCCC4)ccc32)cc1C	none
Cc1ccc(Cn2c(=O)c3ccccc3n3c(CCC(=O)N4CCN(c5cccc(C)c5C)CC4)nnc23)cc1	none
CC1(C(=O)NCc2ccccc2)Cc2ccccc2C(=O)N1Cc1cccc(C(F)(F)F)c1 (configuration not stated)	none
Cc1ccc([N+](=O)[O-])cc1S(=O)(=O)N(C)/N=C/c1cnc2ccc(Br)cn12	Methyltransferases active
CCC(C)NC(=O)c1ccc2c(=O)n(C)c3nnc(SCC(=O)Nc4ccccc4F)n3c2c1 (configuration not stated)	none
CC1(C)CCC(c2ccc(Cl)cc2)=C(CN2CCN(c3ccc(C(=O)NS(=O)(=O)c4ccc(N[C@H](CCN5CCOCC5)CSc5ccccc5)c(S(=O)(=O)C(F)(F)F)c4)cc3)CC2)C1	Methyltransferases active
CN1C(=O)c2cc(C(=O)NCc3cccc(Cl)c3)nn2CC1(C)C(=O)NC1CCCC1 (configuration not stated)	none
COc1ccc(CCN2C(=O)c3cc4sccc4n3CC2(C)C(=O)NC2CCCC2)cc1OC (configuration not stated)	none
Cc1ccc(Cl)cc1Nc1nn2c(=O)c3ccc(C(=O)NC4CCC(C)CC4)cc3nc2s1 (configuration not stated)	none
COc1cc2c(NC3CCN(C(C)C)CC3)nc(C3CCCCC3)nc2cc1OCCCN1CCCC1	Methyltransferases active!
Cn1nccc1CN1CC2(C1)C(=O)Nc1ccccc12	none
CCOc1ccc(NC(=O)N2CCn3cccc3C2C(C)C)cc1 (configuration not stated)	none
COc1ccc(OC)c(CCN2C(=O)c3cc4occc4n3CC2(C)C(=O)NC2CCC(C)CC2)c1 (configuration not stated)	none
Cc1cccc(CCNC(=O)CCCc2nnc3n4nc(C)nc4c4ccccc4n23)c1	none
O=C(CSc1nnc2n(CCc3ccccc3)c(=O)c3ccccc3n12)Nc1cccc(F)c1	none
CCCC1c2ccc(C)n2CCN1C(=O)Nc1ccc(F)c(Cl)c1 (configuration not stated)	none
CCC(C)NC(=O)c1ccc2c(=O)n(C)c3nn(Cc4ccc(C)cc4)c(=O)n3c2c1 (configuration not stated)	none
O=C(O)c1cccnc1Nc1cccc(C(F)(F)F)c1	none
C#CCNCc1cc2cc(OCc3ccccc3)ccc2[nH]1	none
CCc1ccc(NC(=O)Cn2nc3n(CCc4ccccc4)c(=O)c4ccccc4n3c2=O)cc1	none
COc1cc2c(cc1O)CC[C@H]1[C@@H]2CC[C@]2(C)[C@H](O)CC[C@@H]12	Methyltransferases active
COc1c(O)cc2c(c1O)[C@@H]1O[C@H](CO)[C@@H](O)[C@H](O)[C@H]1OC2=O	Methyltransferases active
CCC(C)NC(=O)c1ccc2c(=O)n(C(C)C)c3nn(CC(=O)NC4CCCCC4)c(=O)n3c2c1 (configuration not stated)	none
COc1ccc(N(C(=O)c2ccncc2)S(=O)(=O)c2ccc3c(c2)n(C)c(=O)n3C)cc1	none
CCN(CC)CCNC(=O)CCc1nnc2n(Cc3ccc(Cl)cc3)c(=O)c3ccccc3n12	Methyltransferases active
CC1(C(=O)NC2CCCCC2)Cn2c(nc3ccccc32)C(=O)N1Cc1ccccc1Br (configuration not stated)	none
COc1c(Nc2ncc(Cl)c(N[C@H]3[C@@H](C(N)=O)[C@@H]4C=C[C@H]3C4)n2)ccc2c1CC[C@@H](N1CCOCC1)CC2	none
C=C1C(=O)OC2C1CCC1(C)C(O)CCC(=C)C21 (configuration not stated)	Methyltransferases active
COC(=O)C(C)(N)Cc1ccc(O)cc1 (configuration not stated)	none
CCOc1ccc(CN2C(=O)c3ccc(-c4ccco4)n3CC2(C)C(=O)NCCC(C)C)cc1 (configuration not stated)	none
Cc1cc2c(cc3n2CC(C)(C(=O)NC2CCCCCC2)N(Cc2ccccc2Cl)C3=O)o1 (configuration not stated)	none
Cc1ccccc1N1C(=O)c2cc3sccc3n2CC1(C)C(=O)NC1CCC(C)CC1 (configuration not stated)	none
C=C1C(=O)O[C@@H]2/C=C(\C)C(=O)/C=C/[C@](C)(O)C[C@@H](OC(=O)C(C)C)[C@@H]12	Methyltransferases active
Cc1ccc(NC(=O)N2Cc3c(sc4c3CCCC4)-n3cccc3C2c2cc(F)cc(F)c2)cc1 (configuration not stated)	none
CN(C)CCOC(c1ccccc1)c1ccccc1	none
COc1cc(C(O)CO)ccc1O (configuration not stated)	none
Cc1ccc(Cn2c(=O)c3ccccc3n3c(CCC(=O)NCCc4ccc(Cl)cc4)nnc23)cc1	none
CCOC(=O)c1cc2n(n1)CC(C)(C(=O)NC1CCCC1)N(c1ccc(C)cc1C)C2=O (configuration not stated)	none
Cc1ccccc1CCN1C(=O)c2ccc(-c3ccco3)n2CC1(C)C(=O)NC1CCCCCC1 (configuration not stated)	none
CC(C)(O)CCc1cccc(C(=O)NCCCc2ccccn2)c1	none
Cc1ccc2n1CCN(C(=O)Nc1ccccc1F)C2C(C)C (configuration not stated)	none
CCCn1c(=O)c2ccccc2n2c(SCC(=O)Nc3cc(Cl)ccc3C)nnc12	none
COc1cc2nc(-c3ccc(N4CCN(C)CC4)cc3)nc(NCCN3CCOCC3)c2cc1OC	none
Cc1[nH]c2ccccc2c1CCNC(=O)c1ccccc1F	none
CN(C)c1nc(NC2CCC(NC(=O)c3ccc(F)c(F)c3)CC2)nc2ccccc12 (configuration not stated)	Methyltransferases active
COc1ccc(OC)c(CCNC(=O)CCc2nnc3n(Cc4ccc(F)cc4)c(=O)c4ccccc4n23)c1	none
O=C(Nc1cccc(Nc2cc(Nc3cccc(C(F)(F)F)c3)ncn2)c1)C1CC1	Methyltransferases active
COc1cc(O)cc(/C=C/c2cccc(O)c2)c1	none
COc1ccc(CCN2C(=O)c3ccccc3CC2(C)C(=O)NC2CCC(C)CC2)cc1OC (configuration not stated)	none
O=C(Nc1ccccc1-c1cn2c(CN3CCNCC3)csc2n1)c1cnc2ccccc2n1	Methyltransferases active!
COc1ccccc1CNC(=O)C1(C)Cn2nc(-c3ccccc3)cc2C(=O)N1c1ccc(F)cc1 (configuration not stated)	none

Screening results as filed in PubChem.
